# Only some compounds are listed: those with a hit (about 21% of all), similar ones and a draw of the others.
# Giardia FBPA inh: inhibitors of Giardia lamblia fructose-1,6-bisphosphate aldolase; A8B2U2; purified Giardia FBPA; Potency, µM (series often up to 59.6 µM), for the others: at the highest dose activity, negative = inhibition, hits mostly inhibitors; 290,000 tested, 0.71% active; further: potency means the concentration at half of the fitted maximal effect; on the % scale 0 is the no-effect control and ±100 the full control effect; nearly all actives have a fitted effect of over 55% in size
# Target sequence (A8B2U2 whole entry, looked up): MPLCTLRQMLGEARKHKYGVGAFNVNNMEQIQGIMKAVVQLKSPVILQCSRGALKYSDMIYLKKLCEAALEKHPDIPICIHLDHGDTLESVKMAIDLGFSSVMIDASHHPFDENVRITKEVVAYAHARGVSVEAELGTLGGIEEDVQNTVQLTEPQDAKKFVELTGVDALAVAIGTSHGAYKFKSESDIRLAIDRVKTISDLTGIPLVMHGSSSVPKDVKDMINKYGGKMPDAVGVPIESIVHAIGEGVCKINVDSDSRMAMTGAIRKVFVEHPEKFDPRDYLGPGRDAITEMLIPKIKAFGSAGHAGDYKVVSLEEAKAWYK
#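 40 nM FBPA preincubated 10 min at RT with compound (up to 57.5 uM final), then substrate plus GAPDH/TPI/NAD/arsenate coupling and diaphorase/resazurin added. Fluorescence read after 20 min at RT, 525/598 nm.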
# Shiga inhibitor: Shiga toxin inhibition; Vero cells, Shiga toxin protein synthesis inhibition reporter; inhibition, % at 38.7 µM; 290,000 tested, 9.2% active; AID 2315; in the data active means inhibition mostly above about 28%, no sharp cut-off; inactive means mostly below about 43%; further: 0% is about no effect
# Pf growth 48h: inhibits P. falciparum growth in the first generation, 48 h; P. falciparum luciferase growth in erythrocytes, 48 h; Potency, µM (top dose mostly 28.7 µM), without a hit: at the highest dose activity change, negative = inhibition, hits mostly inhibitors; 310,000 tested, 5.9% active; further: potency means the concentration at half of the fitted maximal effect; on the % scale 0 is the no-effect control and ±100 the full control effect
#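 Firefly luciferase activity from engineered P. falciparum reports growth; inhibitors lower the luminescent signal. Cultures contained 2% hematocrit erythrocytes at 0.1% final parasitemia.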
# CHX counter: counter-screen hit for Shiga toxin inhibitors, cycloheximide; cell reporter, cycloheximide protein synthesis inhibition counterscreen; max response, %; 300,000 tested, 12% active; AID 2314; in the data active means max response mostly above about 13%, no sharp cut-off; inactive means mostly below about 14%; further: read at 38.3 µM for the half of the compounds with a filed dose; 0% is about no effect
# Pf growth 96h: P. falciparum growth inhibition at 96 hours. P. falciparum luciferase reporter growth, 96 h. Potency, µM (doses to about 28.7 µM), inactives show top-dose activity change, negative = inhibition, most hits filed as inhibitors. 320,000 tested, 6.9% active. AID 504834; further: potency means the concentration at half of the fitted maximal effect; on the % scale 0 is the no-effect control and ±100 the full control effect
#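 Infected RBCs, 2% Hct / 0.05% parasitemia final; luciferase-reporter P. falciparum; cpd 96 h, 37 C, 5% CO2; luciferase detection reagent; luminescence.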
# NS1 function inh: influenza NS1 inhibition; Potency, µM (highest dose often 46.1 µM), inactives show top-dose activity, positive = more growth; AID 2326; 270,000 tested, 0.4% active; calls by dose curve; further: potency means the concentration at half of the fitted maximal effect; actives are rising curves; nearly all actives have a fitted effect of over 50% in size
#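 Compounds were scored for reversing the slow growth caused by influenza A NS1 in S. cerevisiae, measured by optical density at 600 nm. Assay medium contained 2% galactose at pH 6.0; NS1-free yeast of the same strain were the positive control.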
# Starred values were filed as active, the others as inactive; ? = inconclusive; . = no result shown; [ ] = remark or other dose. Unless noted, the call rests on the fitted dose curve; in most records, active means well fitted curve in the direction sought with a large enough effect; inconclusive means small, poorly fitted or top-dose-only effect, or another doubt; inactive means no such curve, though single readings can be large; an effect the other way counts as inactive or inconclusive.
SMILES,Giardia FBPA inh,Shiga inhibitor,Pf growth 48h,CHX counter,Pf growth 96h,NS1 function inh
C/C=C(\C)C(=O)O[C@H]1C[C@@]2(C)CCC(C(C)C)C2(O)CC[C@@]1(C)O (stereo not given in full),1%,.,.,.,.,.
CCOC(=O)C1CCCN(Cc2nc(Cc3ccccc3Cl)no2)C1 (stereo not given),0%,-4,2%,-2,?,-2%
C=C1C(=O)O[C@@H]2[C@H]1CC[C@H](C)[C@]1(O)CCC(=O)[C@@]21C,-1%,48,7%[0.00184 µM],21*,0%,5%
O=C(Nc1ccon1)Nc1ccccc1C(F)(F)F,0%,19,-26%,14,-2%,-8%
COc1cc(C2CC(=O)N(CC(=O)NCc3ccco3)c3ccccc3S2)cc(OC)c1OC (stereo not given),?,-4,10µM*,8,85%,2%
COc1cc(OC)cc(N(C(=O)C2COc3ccccc3O2)C(C(=O)NC2CCCCC2)c2ccc(O)cc2)c1 (stereo not given),-6%,-3,13µM*,-1,7.4µM*,13%
Cc1cc(N)n2ncc(-c3ccc(F)cc3)c2n1,-4%,68*,.,50*,137%,2%
Nc1nc(Cl)cc(NCCc2ccccc2)n1,-16%,13,21%,15*,31%,.
Cc1cc(N2CCOCC2)n2ncc(-c3ccccc3Cl)c2n1,6%,88*,85%,41*,201%,-12%
CC(=O)c1cc2c(cc1NC(=O)CCc1ccccc1)OCO2,-16%,4,4%,24*,18%,-48%
Cc1ccc[n+](CC(=O)c2ccc(NC(=O)c3ccccc3)cc2)c1,-10%,-15,?,1,?,.
COC(=O)c1ccc(C(NC(=O)OCc2ccccc2)/C(F)=C/[C@@H](C)C(=O)NCc2nc3ccccc3s2)cc1 (stereo not given in full),3%,.,.,.,.,.
COc1ccc(OCC(=O)Nc2cccc(-c3nc4ccccc4o3)c2)cc1,-1%,123*,1%,45*,?,16%
CCn1cc(/C=C(\NC(=O)c2ccccc2OC)C(=O)NCCCN2CCOCC2)c2ccccc21,-21%,-5,?,8,9.3µM*,-2%
CCc1cc(C(=O)NNC(=S)Nc2ccccc2C)cs1,0%,96*,125%,38*,40%,14%
Cc1cc(C)n2nc(-c3ccc(F)cc3)nc2n1,-2%,84,135%,24*,?,7%
C=Cc1cccc(NC(=O)c2ccc(NC(=O)c3ccco3)cc2)c1,-1%,35*,-5%,19*,1.5µM*,-29%
COc1ccc(OC)c(Cc2nnc(CCC(=O)N3CCCCC3c3nccs3)o2)c1 (stereo not given),-1%,87*,-11%,43*,28%,0%
Cc1cc2c(s1)c1cnn(Cc3ccc(F)cc3)c(=O)c1n2C,.,4,.,10,.,.
CCOc1ccccc1C1N=C(c2ccc(OC)cc2)CC(c2ccccc2O)N1 (stereo not given),1%,114*,-92%,46*,21%,.
O=C(COc1ccc(Cl)cc1)NC1=NN(c2ccccc2)C(=O)C1,3%,-4,8%,-4,8.3µM*,?
NC[C@@H]1O[C@H](O[C@H]2[C@H](O)[C@@H](O[C@H]3[C@H](O)[C@H](N)C[C@H](N)[C@H]3O[C@@H]3O[C@H](CO)[C@@H](O)[C@H](O)[C@@H]3N)O[C@H]2CO)[C@@H](N)[C@H](O)[C@@H]1O,3%[21.7 µM],.,.,.,.,.
C=C(C)CNC(=S)N/N=C1\CCCCc2ccccc21,11%,-4,?,4,15µM*,-27%
Cc1[nH]c2ccccc2c1/C=N/Nc1ccc([N+](=O)[O-])cc1,?,77*,?,19*,-5%,5%
O=C1C(Nc2ccc(O)cc2)=C/C(=N/S(=O)(=O)c2cccs2)c2ccccc21,?,20,?,21*,0.47µM*,.
SMILES,Giardia FBPA inh,Shiga inhibitor,Pf growth 48h,CHX counter,Pf growth 96h,NS1 function inh
Cc1ccc(CC(=O)Nc2nccs2)cc1C,12%,13,1%,14,?,2%
CCN(CC)C(=O)CSc1nc2cc(OC)c(OC)cc2c(=O)n1Cc1ccc(Cl)cc1,-3%,-21,12µM*,-5,?,5%
COC(=O)C(N)CCCN=C(N)N[N+](=O)[O-] (stereo not given),-2%,.,.,.,.,0%
CC(=O)Cn1ncc(N(C)Cc2ccccc2)c(Cl)c1=O,6%,64*,97%,48*,92%,6%
CC(C)C(=O)Nc1cc2c3c(c1)CCC(=O)N3CCC2,-11%,-11,14%,7,33%,7%
CCC(CC)C(=O)Nc1cccc(C(=O)Nc2ccc3c(c2)OCO3)c1,-3%,80*,16%,43*,.,-5%
COCCN(C(=O)COC(=O)COc1ccc(Cl)c(C)c1)c1c(N)n(Cc2ccccc2)c(=O)[nH]c1=O,-10%,-7,1%,1,6%,-2%
O=C(Nc1cccnc1)c1ccc(COCC(F)(F)F)cc1,-1%,38*,36%,12*,.,?
O=C(CCN1C(=O)c2ccccc2C1=O)N1CCN(c2ccccc2)CC1,0%,-6,10%,-5,-2%[5.75 µM],-2%
CCCCCCCC/C=C\CCCCCCCC(=O)OCC(CO)OC(=O)CCCCCCC/C=C\CCCCCCCC (stereo not given),-10%,.,.,.,.,.
O=C1COCCN1,3%,3,.,-1,.,.
Cc1cccc(C(=O)N2CCC(=O)N([C@H](COCc3cccc(Cl)c3)Cc3ccccc3)CC2)c1,1%,-14,.,5,.,.
COc1cccc(C(=O)NN2c3ccccc3CCc3ccccc32)c1,-4%,3,9.3µM*,14,13µM*,16%
CC(=O)NCCNc1ncnc2ccc(-c3ccccc3C(F)(F)F)cc12,-3%,.,.,.,.,.
COc1cc(CNc2ccccc2SC)cc(OC)c1OC,?,-11,.,-2,?,-3%
O=c1[nH]c(Cc2cccs2)nc2ccccc12,3%,9,?,10,119%,5%
Cc1cccc(N(Cc2ccccc2)C(=O)c2ccc(F)c(S(=O)(=O)N3CCOCC3)c2)c1,.,.,12µM*,.,12µM*,.
CCOC(=O)C1CCCN(C(=O)c2cccc(S(=O)(=O)N(C)c3ccc(C)cc3)c2)C1 (stereo not given),.,.,13µM*,.,?,.
Cc1ccc(C2C3CN(C(C)C)CC=C3C(C#N)=C(N)C2(C#N)C#N)cc1 (stereo not given),?,-3,8.3µM*,0,0%,24%
O=S(=O)(Nc1cc(C(F)(F)F)ccc1N1CCOCC1)c1ccc2ccccc2c1,1%,-22,?,1,13µM*,-12%
O=c1c(-c2cc(F)cc(F)c2)nc2cnc(N3CCNCC3)nc2n1Cc1ccc(F)cc1,4%,.,.,.,.,.
COc1ccc(/C=C2\C(=O)OCc3cc(OC)c(OC)cc32)cc1OC,0%,-20,?,-5,0%,-18%
CCOc1ccccc1C(=O)Nc1nn[nH]n1,?,-7,0%,-2,3%,0%
Cc1ccc2[nH]c(=O)c(CN(Cc3ccccc3)Cc3nnnn3C3CCCC3)cc2c1,-6%,92*,?,40*,?,-41%
O=C(O)/C=C/c1cn(-c2ccccc2)nc1-c1cc2ccccc2oc1=O,7%,41*,25%,22*,29%,2%
Cc1ccc(S(=O)(=O)N(C)C)cc1NC(=O)CCCNC(=O)c1ccc(Cl)cc1,-1%,5,?,-3,-8%,4%
CC(C)CC(COCc1cccc(Cl)c1)N1CCN(C(=O)c2ccc(C(F)(F)F)cc2)CCC1=O (stereo not given),-5%,35,13µM*,-4,7.4µM*,1%

# From PubChem BioAssay
